Results as given in PubChem BioAssay AID1220 (Sanford-Burnham Center for Chemical Genomics, 2008).
The campaign covered roughly 190,000 compounds. About 1,300 (0.68%) were called active. This is one part of a sample in which actives are shown more often than they occur. Unmarked numbers belong to inactive results. Rule as the data show it: active = inhibition above about 50%; inactive = the rest.

biological target: Mannose-6-phosphate isomerase (Homo sapiens) (UniProt P34949); test: human PMI inhibitors, high substrate, primary screen, biochemical, fluorescence intensity, high mannose 6-phosphate (AID 1220); details: recombinant PMI enzyme, coupled fluorescence intensity; at 20 µM; hits give high values
Sequence (P34949 whole entry, looked up): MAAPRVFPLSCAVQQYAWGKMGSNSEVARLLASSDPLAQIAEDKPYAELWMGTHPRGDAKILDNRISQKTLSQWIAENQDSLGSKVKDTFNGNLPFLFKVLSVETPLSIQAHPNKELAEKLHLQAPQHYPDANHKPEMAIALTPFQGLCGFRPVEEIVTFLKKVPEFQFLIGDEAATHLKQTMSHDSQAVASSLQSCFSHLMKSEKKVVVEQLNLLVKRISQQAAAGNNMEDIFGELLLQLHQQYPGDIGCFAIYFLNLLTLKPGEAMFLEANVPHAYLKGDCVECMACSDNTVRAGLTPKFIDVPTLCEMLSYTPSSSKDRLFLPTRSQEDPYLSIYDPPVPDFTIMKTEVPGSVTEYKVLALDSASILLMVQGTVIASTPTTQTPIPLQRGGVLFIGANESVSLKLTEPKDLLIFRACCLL

SMILES | inhibition
CCOC(=O)c1c(C)[n+]([O-])c2ccc3c(non3O)c12 | 10.7%
COc1ccccc1/C=N/Nc1cc(N(C)C)nc(N(C)C)n1 | 63.4% (active)
COc1ccccc1C(=O)Nc1nc(N)n(-c2ccccc2)n1 | -3.7%
CCN1C(=O)N(C)C2(c3ccccc3)N(C)C(=O)N(C)C12c1ccccc1 (stereo not drawn) | 12.7%
Fc1ccc(CNC(=S)NC2CCCCC2)cc1 | 8.4%
Cc1nc(Nc2ccc(Cl)cc2)c2nnn(Cc3ccccc3)c2n1 | 3.1%
CC(=O)Nc1cc(Cl)ccc1OS(=O)(=O)c1ccc(C)cc1 | 6.5%
NS(=O)(=O)c1cccc(NC(=O)CN2CCN(Cc3ccc4c(c3)OCO4)CC2)c1 | 10%
COc1ccc(Cn2nnc3c(=O)[nH]c(C4CCCN(C(=O)c5ccccc5)C4)nc32)cc1 (stereo not drawn) | -5.4%
O=C1CN(C(=O)COC(=O)/C=C/c2ccco2)c2ccccc2N1 | 1.6%
CN1CCN(CC(C)(C)NS(=O)(=O)c2ccc(Cl)cc2)CC1 | 3.4%
Cc1noc(C)c1S(=O)(=O)N1CCC(C(=O)NCCN2CCC(C)CC2)CC1 | 7.6%
CC(C)Cc1nnc(NC(=O)CSc2nc(N)cc(=O)[nH]2)s1 | -6.4%
Oc1ccc(C=Nc2cccc3ncccc23)c(O)c1 | 38.7%
CCN(CC)C(=O)Cn1cc(S(=O)(=O)CC(=O)Nc2ccc3c(c2)OCCO3)c2ccccc21 | 1.2%
Cc1ccc(C)n1-c1ccc(C(=O)O)cc1 | 0.2%
COc1cc(/C=N/NC(=O)C(Cc2c[nH]c3ccccc23)NC(=O)OCC(C)C)cc([N+](=O)[O-])c1O (stereo not drawn) | 6.2%
O=C1CSc2ccc(C(=O)NCCC3=CCCCC3)cc2N1 | -5.5%
O=C(NC(=S)NCCCN1CCOCC1)c1cccc2ccccc12 | 1%
Cc1ccc(C)c(C(=O)COc2ccc(C)nc2[N+](=O)[O-])c1 | 18.4%
Cc1cc(Br)ccc1-n1[nH]c(C)c(C=Nc2cccc3nsnc23)c1=O | 70.9% (active)
O=S(=O)(NCc1ccc(F)cc1)c1cccc(S(=O)(=O)N2CCOCC2)c1 | -0.5%
COc1cccc(C(=O)Nc2ccc(S(=O)(=O)Nc3onc(C)c3C)cc2)c1 | -1.9%
O=C(O)C1CC(O)CN1c1nc(Cl)ccc1[N+](=O)[O-] (stereo not drawn) | 64.1% (active)
CC(C)OC(=O)c1cc2ccccc2[nH]1 | 7.4%

SMILES | inhibition
Cc1ccc(OCC(O)CN2C(=O)NC(C)(C)C2=O)cc1 (stereo not drawn) | 5.5%
CCc1cccc(NC(=O)CS(=O)Cc2nc(-c3ccc(C)cc3)oc2C)c1 (stereo not drawn) | 6.8%
O=c1[nH]c2ccccc2n2c(-c3ccccc3)nnc12 | 74.5% (active)
Nc1nc(-c2ccccc2)c(-c2ccccc2)s1 | -7.6%
CCN1CCN(CCOCCOc2ccccc2-c2ccccc2)CC1 | -4.3%
CCOC(=O)CSc1nc2c(c(=O)[nH]c(=O)n2C)n1CCc1ccccc1 | 8.8%
CCNc1ccc(C(=O)OCC)cc1NC(=O)c1cccc(S(=O)(=O)N(C)c2ccccc2)c1 | 50.1% (active)
CCc1nnc(NC(=O)CN2C(=O)c3ccccc3C2=O)s1 | -2.7%
COC(=O)CC1C(=O)NCCN1Cc1cn(-c2ccc(C)cc2)nc1-c1cccc(C)c1 (stereo not drawn) | 52.9% (active)
O=C(c1sc2ccccc2c1Cl)N(Cc1ccccc1Cl)C1CCS(=O)(=O)C1 (stereo not drawn) | 1.4%
Cc1ccc(/C=N\NC(=O)C2COc3cc4ccccc4cc3O2)o1 (stereo not drawn) | 0.7%
Cc1cc(N2CCN(C)CC2)nc2ccc(NC(=S)N3CCCCCC3)cc12 | 24.8%
CCCC(=O)NC(c1ccc(OC)c(OC)c1)c1c(O)ccc2ccccc12 (stereo not drawn) | 23.2%
Oc1ccc(/C=N/N=C/c2ccc(O)cc2)cc1 | -2.8%
Cn1c(=O)c(-c2ccccc2)nc2ccccc21 | 4.9%
COc1cccc(N=Cc2ccc(O)cc2O)c1 | 52.5% (active)
O=C(Oc1cccc2cccnc12)c1cccc(-n2cnnn2)c1 | 27.9%
CCOc1ccccc1NC(=O)Cn1nnc(-c2ccc(OCC)c(OCC)c2)n1 | -1.1%
Cc1cc[n+](-c2nc3ccccc3nc2C(=C=[N-])C#N)cc1 | 51.9% (active)
C=CCNC(=O)c1ccc2c(c1)nnn2C | 3.7%
O=C(Oc1cccc2c(OC(=O)N3CCOCC3)cccc12)N1CCOCC1 | 2.4%
CONC(=O)c1cc(OCC(F)(F)F)ccc1OCC(F)(F)F | -7.9%
CSc1nc2ccccc2n1CC(=O)N1CCCCC1 | 8.7%
COc1cc(/C=C2\SC(c3ccc(C)cc3)=NC2=O)ccc1O | 9.3%
Cc1ccc2nc(NC(=O)c3ccc(-c4nc5ccccc5s4)s3)sc2c1 | -17.4%

SMILES | inhibition
Cc1n[nH]c(C)c1Sc1ccccc1N=Cc1cc(Cl)cc([N+](=O)[O-])c1O | 0.8%
CCCN1CCC(NC(=S)Nc2ccc(OC)c(OC)c2)CC1 | -3%
C=CCn1c(COc2ccccc2F)nnc1SCC(=O)NC(=O)NCc1ccco1 | -4%
Oc1c(Cl)cc(Cl)cc1/C=N/Nc1ncc(Br)cn1 | -22.9%
O=C(C/C=N/OCc1ccc(Cl)cc1)c1cnc(-c2ccccc2)s1 | 13.5%
Nc1ccc(Br)cc1C(=O)O | 1.2%
CCNC(=S)Nc1scc(-c2ccccc2)c1C(=O)OCC | 52.2% (active)
COc1ccc(C(=O)Oc2c(CN3CCOCC3)cc(Cl)c3cccnc23)cc1 | 22.5%
COc1ccccc1N=Cc1c(C)[nH]n(-c2ccc(C)cc2C)c1=O | 11.1%
COc1ccc(C=C2C(=O)c3ccccc3C2=O)cc1O | 60.8% (active)
CN1CSC2=C(C#N)C(c3cccc(OCc4ccccc4)c3)CC(=O)N2C1 (stereo not drawn) | 59.9% (active)
COc1ccc(CCN(Cc2cc3cc(C)cc(C)c3nc2Cl)C(=O)C2CC2)cc1 | 15.7%
O=S(=O)(NCc1ccccc1)c1cccc(S(=O)(=O)N2CCOCC2)c1 | 4.1%
Fc1ccc(NC(=S)Nc2cccc3cnccc23)cc1 | -10.5%
CC(C)Cn1[nH]c2c3c(ccc2c1=O)C(=O)c1ccccc1C3=O | 60.3% (active)
COc1ccc(NC(=O)CCCN2C(=O)/C(=C\c3ccco3)SC2=S)cc1 | 13.4%
CC(C)C(=O)NC(Nc1cccc2cccnc12)C(Cl)(Cl)Cl (stereo not drawn) | 41.4%
O=C1c2ccccc2C(=O)c2c1oc(C(F)(F)F)c2C(=O)c1ccccc1 | -32.9%
CCN1C(=O)c2cccc3c(NC(=O)c4ccc(S(=O)(=O)N(C)C)cc4)ccc1c23 | 13.6%
Cc1cc(N2CCN(c3ccccc3)CC2)nc(-c2ccccc2O)n1 | 2.1%
CCOC(=O)C1(CCc2ccccc2)CCN(Cc2ccc(OC)cc2)CC1 | 3.3%
Cc1ccccc1NC(=S)NCc1ccc(Cl)cc1 | 9.2%
CCOc1ccc(NC2=C(OC)C(=O)c3ccccc3C2=O)cc1 | 25.9%
Cc1cc(N=Cc2c(O)ccc3ccccc23)no1 | 66.9% (active)
COc1ccc(N=c2sc3ccccc3n2C)cc1 | 0.4%

SMILES | inhibition
Oc1cc2c(cc1C(c1ccc(Br)cc1)N1CCCC1)OCO2 (stereo not drawn) | 68.1% (active)
Cc1ccc(C)n1-c1ccncc1 | 3.1%
COc1ccc(/C(=C/Nc2cccc(Br)c2)C(C)=O)cc1OC | 4.4%
OCc1ccc(O)c2ncccc12 | 28.8%
N#CCSc1nc2sc3c(c2c(=O)n1C1CCCCC1)CCCC3 | 52.4% (active)
CC1C(=O)Nc2ccccc2N1C(=O)C1CC1 (stereo not drawn) | -7.6%
CC(C)(C)NC(=S)Nc1cccc(C(F)(F)F)c1 | 2.1%
NC(=O)C1=C[C@@H](c2ccc(C(F)(F)F)cc2)C[C@@H](OCCCCO)O1 | 57.4% (active)
Cn1cc(Br)c(C(=O)NN2C(=O)C3C4C=CC(C5CC45)C3C2=O)n1 (stereo not drawn) | 2.3%
Cc1ccc(/C=N/Nc2nc(N3CCOCC3)nc(N3CCOCC3)n2)o1 | -10.9%
Cc1ccc(S(=O)(=O)NCc2nc3ccccc3[nH]2)cc1 | 5%
O=C1CCCC2=C1C(c1ccc(O)c(O)c1)c1c(ccc3ncccc13)N2 (stereo not drawn) | 52.9% (active)
CCOC(=O)C(NC(=O)Nc1ccc(C(N)=O)cc1)(c1ccccc1)C(F)(F)F (stereo not drawn) | -6.9%
O=C(Nc1cccc2ccccc12)N1CCN(c2ncccn2)CC1 | 68.9% (active)
N#Cc1cccc(N=c2ssnc2Cl)c1 | 43%
CC(C)Nc1nc(NC(C)C)nc(C(=O)OCCO)n1 | -5.1%
CCCN1C(=O)/C(=C\C=C2/C=CN(CC)c3ccccc32)SC1=S | 65.3% (active)
O=C(/C=C/c1ccccc1)NC1CCS(=O)(=O)C1 (stereo not drawn) | -10.3%
Oc1ccccc1NCC(O)Cn1ccc2ccccc21 (stereo not drawn) | 55.3% (active)
COc1cc(NC2=CC(=O)CC(C)(C)C2)cc(OC)c1OC | 9.2%
COc1ccccc1N1CCN(C(=S)Nc2ccc3nc(N4CCOCC4)cc(C)c3c2)CC1 | 62.5% (active)
Cc1ccc(O)c(NC(=O)c2noc3c2CCc2ccccc2-3)c1 | 13%
O=S(=O)(Cc1ccccc1Cl)N1CCCCC1 | -3.8%
